RGS16-Gao: regulators of human RGS16-Galphao interaction; AID 1441; binding response (% of control), % at 10 µM; hit rate 0.38% among 220,000; bead-based flow cytometry RGS16-Galphao binding, fluorescence; actives lie on both sides; call rule not given here;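 note: Galphao activated by GDP with aluminum fluoride before binding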
Target sequence (O15492 whole entry, looked up): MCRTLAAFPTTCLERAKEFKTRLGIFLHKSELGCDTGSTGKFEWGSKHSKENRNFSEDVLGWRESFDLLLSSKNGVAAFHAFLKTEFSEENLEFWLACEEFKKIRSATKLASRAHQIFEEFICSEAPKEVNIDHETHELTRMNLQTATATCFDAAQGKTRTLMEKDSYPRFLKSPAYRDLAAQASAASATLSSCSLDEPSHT
Target sequence (P09471 whole entry, looked up): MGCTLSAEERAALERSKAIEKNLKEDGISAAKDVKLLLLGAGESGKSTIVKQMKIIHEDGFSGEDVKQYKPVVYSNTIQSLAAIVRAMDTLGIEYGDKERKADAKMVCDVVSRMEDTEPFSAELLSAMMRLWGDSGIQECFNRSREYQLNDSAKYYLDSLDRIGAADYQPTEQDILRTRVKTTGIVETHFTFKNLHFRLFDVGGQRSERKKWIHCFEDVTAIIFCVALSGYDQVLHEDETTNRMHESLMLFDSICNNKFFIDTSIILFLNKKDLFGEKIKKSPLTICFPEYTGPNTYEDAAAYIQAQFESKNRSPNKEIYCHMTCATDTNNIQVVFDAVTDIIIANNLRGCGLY
Avidin bead fluor: avidin bead compound fluorescence profile. Avidin beads, compound fluorescence 488/530 nm, flow cytometry; active compounds read high. fluorescence (KMESF) at 10 µM. hit rate 0.38% among 220,000; in the data active = fluorescence above about 47
GSH fluor: compound fluoresces at 488/530 nm on GSH beads; hit rate 0.25% among 190,000; GSH beads flow cytometry, compound fluorescence 488/530 nm; active compounds read high; fluorescence (KMESF) at 10 µM; in the data active = fluorescence above about 89;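 note: glutathione beads carrying GST-tagged Bcl family fusion proteins plus one bare bead set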
RGS4-Gao reg: modulates binding of RGS4 to human Galphao. hit rate 0.33% among 220,000. Multiplexed bead flow cytometry; actives lie on both sides. binding response (% of control), % at 10 µM. P09471. AID 1415; in the data active = binding response below about 49% or above about 150%; inactive = in between;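 note: fluorescent Galphao activated with aluminum fluoride binding bead-coupled RGS4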
Target sequence (P09471 whole entry, looked up): as above
RGS8-Gao reg: modulates binding of RGS8 to human Galphao | hit rate 0.34% among 220,000 | response (percent of control binding), % at 10 µM | multiplexed bead flow cytometry; actives lie on both sides; in the data active = response below about 60% or above about 140%; inactive = in between;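 note: Galphao activated as the GDP aluminium fluoride complex binding bead-coupled RGS8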
RGS7-Gao reg: modulates binding of RGS7 to human Galphao | binding response (% of control), % at 10 µM | hit rate 0.35% among 220,000 | Multiplexed bead flow cytometry; actives lie on both sides | P09471; in the data active = binding response below about 49% or above about 150%; inconclusive = no clear call, values can overlap the other calls; inactive = in between;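 note: fluorescent Galphao held in activated GDP-AlF4 state binding bead-coupled RGS7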
Large screens that a line does not name were inactive. Rows were chosen to be rich in hits. Some 1.2% of all compounds tested hit in one or more screens of this group.

CCOc1c(OC(C)=O)ccc(/C=C2\N=C(SCC)SC2=O)c1[N+](=O)[O-]	Avidin bead fluor 78
CCN(CC)CCCN(Cc1cc2cc3c(cc2[nH]c1=O)OCCO3)C(=O)Nc1ccccc1	Avidin bead fluor 54
Cc1ccc(-c2nnc(Oc3ccc(NC(=O)c4ccccc4)cc3)c3ccccc23)cc1	none
O=C(Nc1cc(C(=O)N2CCCC2)ccc1N1CCCC1)c1ccccc1	none
Cc1nnc(-c2cnn(-c3ccccc3)c2N)n1Cc1cccc(C(F)(F)F)c1	none
CCOC(=O)c1c(C)[nH]c(C)c1C(=O)CSc1nc2ccccc2c(=O)n1-c1ccc(CC)cc1	none
COc1cccc(C(=O)c2c[nH]c(C(=O)NCc3ccco3)c2)c1	none
CC(=O)Nc1ccc2c(c1)C(=O)c1ccccc1C2=O	Avidin bead fluor 59
O=c1cc(-c2ccccc2F)oc2ccccc12	none
COc1cccc(NC(=O)c2ccccc2-c2nc(-c3ccccc3)no2)c1	none
CC(O)c1cccc(NC(=O)CCC(=O)O)c1 (stereo not given)	GSH fluor 261
Cc1ccc(NC2=C/C(=N/S(=O)(=O)c3cccs3)c3ccccc3C2=O)cc1C	none
O=C(OCC(=O)N1CCN(S(=O)(=O)c2ccccc2)CC1)c1ccc([N+](=O)[O-])o1	RGS7-Gao reg inconclusive
COc1ccc(NC(=O)CN(C)CC(=O)Nc2ccccc2SC)cc1Cl	none
COc1ccc(NC(=O)CCN2CCN(S(=O)(=O)c3cc(Cl)ccc3Cl)CC2)cc1	Avidin bead fluor 60
CCOC(=O)/C(C#N)=C/Nc1ccccc1OC(F)(F)F	Avidin bead fluor 105, RGS7-Gao reg inconclusive (no result: GSH fluor)
CCn1nc(C)c(CN2CCN(Cc3ccsc3)C(CCO)C2)c1C (stereo not given)	none
COc1ccc(NC(=O)N2CCOCC2)cc1OC	GSH fluor 261
C/C(=N\NC(=O)CSc1nc2ccccc2s1)c1ccco1	GSH fluor 408
O=S(=O)(NCCNS(=O)(=O)c1ccc(F)cc1)c1ccc(F)cc1	none
COc1ccc(NC(=O)CCN2CCN(S(=O)(=O)c3ccc(OC)cc3)CC2)cc1	none
O=C(c1ccc(F)cc1)C(CCCCCC(CN1CCOCC1)C(=O)c1ccc(F)cc1)CN1CCOCC1 (stereo not given)	Avidin bead fluor 185
COc1ccc(C(=O)c2c(N)sc3c2CCN(C(=O)OC(C)(C)C)C3)cc1	RGS7-Gao reg inconclusive (no result: GSH fluor)
CN1CCC(N(C)C(=O)c2sc3cc(F)ccc3c2Cl)CC1	Avidin bead fluor 136, RGS7-Gao reg inconclusive
Cc1cc(NC(=O)Nc2cc(C)nn2-c2ccccc2)n(-c2ccccc2)n1	none
O=C(c1ccc(F)cc1)N1CCN(c2ncccn2)CC1	Avidin bead fluor 73
Cc1c(NC(=S)NC(=O)C(C)(C)C)c(=O)n(-c2ccccc2)n1C	none
O=C(O)C(Cc1cc2ccccc2[nH]1)N1C(=O)C2CC=C(Cl)CC2C1=O (stereo not given)	GSH fluor 117
COCCOc1ccc(C(F)(F)F)cc1NC(=O)c1ccc(C)cc1	Avidin bead fluor 59
CCOc1ccc2nc(NCCNC(=O)C(C)C)c(C)cc2c1	Avidin bead fluor 61
Cc1noc(C)c1C(=O)N1CCN(CCc2ccccc2)CC1	none
Cc1cnc(C(=O)OCc2ccc(COC(=O)c3cnc(C)cn3)cc2)cn1	Avidin bead fluor 69, RGS7-Gao reg inconclusive
COC(=O)c1ccc(/C=N/OCC(=O)NCc2ccc(F)cc2)cc1	Avidin bead fluor 54, RGS7-Gao reg inconclusive
CC(C)CC(=O)NC(=S)Nc1sc2c(c1C(N)=O)CCC2	RGS7-Gao reg inconclusive
CCn1c(SCC(=O)N2CCCCC2C)nnc1-c1ccc(S(=O)(=O)N2CCN(C)CC2)cc1 (stereo not given)	GSH fluor 264
CCOC(=O)N1CCC(NC(=O)C(CC(C)C)NC(=O)C2CCC(C)CC2)CC1 (stereo not given)	none
CCOC(=O)N1CCN(Cc2cc(=O)oc3ccc(Cl)cc23)CC1	GSH fluor 267
O=c1c(S(=O)(=O)c2ccc(Cl)cc2)cn(Cc2ccccc2)c2ccc(F)cc12	none
COC(=O)c1ccccc1NC(=O)c1nc2nc(C)cc(C)n2n1	Avidin bead fluor 134
CCO[C@@H]1OC(C(=O)NC2CC2)=C[C@H](C2CC2)[C@H]1CCCO	RGS7-Gao reg inconclusive (no result: GSH fluor)
N#Cc1c(-c2ccc(Cl)cc2)ccn2nc(C3CCCCC3)nc12	GSH fluor 262
COc1ccccc1-c1cc(C(F)(F)F)nc(S(C)(=O)=O)n1	GSH fluor 483
CCc1cc2cc(C)ccc2nc1SCC(=O)N1CCN(C(=O)c2ccco2)CC1	GSH fluor 254
N#Cc1ccc(COC(=O)C2CCC(=O)N2)cc1 (stereo not given)	GSH fluor 258
Cc1cc(C)n2cc(CSc3nc4ccccc4[nH]3)nc2n1	none
C(=N\c1nc2ccccc2n1CCN1CCCCC1)/c1ccc2c(c1)OCO2	none
COc1ccc(C(=O)OCCN2CCOCC2)cc1	GSH fluor 96
O=c1oc2ccccc2c(O)c1/C=N/c1ccccn1	GSH fluor 263
O=C(O)c1ccc2c(c1)C(=O)N(N1C(=O)c3ccccc3C1=O)C2=O	GSH fluor 111
CSc1cccc(NC(=O)CN(C2CCCCC2)S(C)(=O)=O)c1	none
CC(C)Nc1c(N)c(=O)oc2ccccc12	GSH fluor 253
COc1ccc(Cn2c(C)nnc2-c2cnn(C)c2N)cc1OC	none
COCCN1C(=O)c2ccccc2C(C(=O)Nc2ccc3c(c2)OCCO3)C1c1ccc(F)cc1 (stereo not given)	Avidin bead fluor 62
Cc1ccc(NCc2nnc(SCC(=O)O)n2Cc2ccccc2)cc1Cl	none
O=C(Cn1cncn1)N/N=C/c1cccc2ccccc12	none
O=C(Nc1cccnc1)c1ccc(Cl)c(S(=O)(=O)N2CCc3ccccc32)c1	Avidin bead fluor 62
O=C1C(NS(=O)(=O)c2cccs2)=C(N2CCN(c3ccccc3)CC2)C(=O)c2ccccc21	none
O=C(c1cccc(F)c1)N1CCC(N2CCCCCC2)CC1	none
Cc1ccc(C(O)P(=O)(OC2CCCCC2)OC2CCCCC2)cc1 (stereo not given)	Avidin bead fluor 56
O=C(C1CCCO1)N1CCN(Cc2c(O)ccc3ccccc23)CC1 (stereo not given)	Avidin bead fluor 61
Cc1ccc(C(CCN(Cc2ccccc2)C(=O)c2ccco2)c2ccco2)cc1 (stereo not given)	none
O=C(O)c1nccnc1C(=O)NCCc1c[nH]c2ccccc12	RGS7-Gao reg inconclusive
COc1ccc(N2CCN(C(CNC(=O)C(=O)NCc3ccncc3)c3ccco3)CC2)cc1 (stereo not given)	RGS7-Gao reg inconclusive
CN(CC(=O)N1CCN(c2ccccn2)CC1)S(=O)(=O)c1ccccc1	Avidin bead fluor 49
CC(=O)Nc1ccc(NC=C(C#N)C#N)cc1	RGS7-Gao reg inconclusive (no result: GSH fluor)
O=C(O)Cn1c(=O)cnc2ccccc21	none
CC(C)(CNS(=O)(=O)c1ccc(F)cc1)CNS(=O)(=O)c1ccc(F)cc1	Avidin bead fluor 51

Screening results (PubChem)
